Assay outcomes deposited in PubChem by several laboratories.
Rows were chosen to be rich in hits. Some 1.6% of all compounds tested hit in one or more screens of this group.
TRAIL sens C8: viability loss with TRAIL in NB7+C8 cells, primary screen, TRAIL sensitizer project, cell-based, ATPlite luminescence; inhibition (viability loss, TRAIL sensitization), % at 10 µM; 1% of 360,000 active; AID 624354, 2012;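 active means compounds causing at least 50% loss of cell viability in the single-dose screen, relative to plate controls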
STAT1 blocker: STAT1 signaling inhibitors, primary screen, cell-based, HTS, luciferase reporter. inhibition, % at 5.5 µM. 0.35% of 200,000 active. NIH 3T3 STAT1-luciferase reporter, IFN-gamma, luminescence;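 active means inhibition above a set limit, the mean inhibition across all tested compounds plus 3 SD, cut at about 34% in these data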;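 further: 0% = IFN-gamma with DMSO and 100% = IFN-gamma with 300 µM nifuroxazide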
STAT3 inh: IL-6 driven STAT3 reporter inhibitors, primary screen, U3A cells, luciferase, luminescence, MLSCN library; inhibition, % at 5.5 µM; 0.89% of 190,000 active; IL-6 STAT3-luciferase reporter; host cell line lacks STAT1;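 active means inhibition above the mean inhibition across all screened compounds plus 3 SD, cut at about 44% in these data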;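 further: 0% = DMSO only wells and 100% = 100 µM nifuroxazide control wells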
Platelet DG rel: inhibitors of platelet dense granule secretion, primary screen, cell-based, MLPCN, human platelets; human platelet-rich plasma, SFLLRN dense granule ATP release, luminescence; inhibition, %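 (compounds screened at 7.5 µM in platelet-rich plasma)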; 0.22% of 300,000 active; AID 1663, 2009;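 active means mean replicate score, as percent of positive control, at or above 50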
PPC-1+TRAIL kill: compounds killing PPC-1 cancer cells with TRAIL present, primary screen, TRAIL potentiator project, ATPLite luminescence, uHTS | 0.41% of 220,000 active | AID 1443, 2008 | cell killing (% activity), % at 4 µM or 5 µM | PPC-1 cells + TRAIL, ATPLite viability luminescence;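 active means cell killing above 50% in the first pass at 4 µM, then a duplicate retest at 5 µM averaging 50% or more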;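 further: plate controls were cells with TRAIL plus DMSO for no effect and medium-only wells lacking cells for full effect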
An asterisk follows results filed as active; · = not tested or not shown.

SMILES	TRAIL sens C8	STAT1 blocker	STAT3 inh	Platelet DG rel	PPC-1+TRAIL kill
CCCCCNC(=O)C(c1ccc(OC)cc1)n1c(=O)c(-c2cc3ccccc3[nH]2)nc2ccccc21 (centres undefined)	-11	·	·	·	·
N/C(=N\OC(=O)c1cccc(F)c1)c1ccccc1	74*	-73	-6	9	20
Cc1ccc(NC(=O)C2(C)CCN2CCc2ccccc2)cc1 (centres undefined)	15	·	·	·	·
COc1cccc(C=NNc2nnc(NN=Cc3cccc(OC)c3OC)c3ccccc23)c1OC	80*	·	·	·	·
CCOC(=O)CSc1nc2ccc(C)cc2cc1C#N	2	-62	2	11	22
COc1cc(/C=C2\SC(=Nc3ccccc3)N(CCc3c[nH]c4ccccc34)C2=O)ccc1OC(C)C(=O)O (centres undefined)	-3	10	-1	6	1
CCCCCCCCN1C(=O)[C@H](CC(=O)N2CCN(C(=O)C3CC3)CC2)C[C@@]2(C(=O)OCC)CCCC=C12	8	·	·	·	·
C[N+](C)(C)CCC(=O)N1C/C(=C/c2ccccc2)C(=O)/C(=C\c2ccccc2)C1	-5	·	·	·	·
O=C(O)c1ccc(CN2C(=O)c3cccc4c([N+](=O)[O-])ccc(c34)C2=O)cc1	58*	·	·	5	·
CC1(C(=O)Nc2ccc(Cl)c(Cl)c2)CCN1Cc1ccccc1OC(F)F (centres undefined)	33	·	·	·	·
O=C1NCCCC2c3cc(O)c4ccccc4c3OC12N1CCCCC1 (centres undefined)	·	-6	63*	·	10
O=C(c1cc(COc2ccc3ncccc3c2)on1)N1CCC(O)CC1	24	12	23	-4	11
CC1(c2nnnn2Cc2ccccc2)CCC(=O)N1CCOc1ccccc1 (centres undefined)	0	·	·	·	·
N#Cc1ccccc1OCCCN1CCC(C(O)(c2ccccc2)c2ccccc2)CC1	-6	·	·	·	·
O=C(NC1CCCCC1)C(c1ccc2ncccc2c1)N(Cc1ccc2c(c1)OCO2)C(=O)c1cccs1 (centres undefined)	-8	36*	0	5	14
CCCCN(C)C(=O)c1ccc(Nc2nc(C(N)CCc3ccccc3)cs2)nc1 (centres undefined)	19	·	·	·	·
Cc1cccc(N2CCN(S(=O)(=O)c3ccc4c(c3)NC(=O)C(C)S4)CC2)c1C (centres undefined)	54*	·	·	20	·
CC(C)Oc1ccc(CN2CCC2(C)C(=O)Nc2cccc3cccnc23)cc1 (centres undefined)	17	·	·	·	·
Cc1nnc(N2C(=O)C(O)=C(C(=O)c3ccco3)C2c2ccc(C(C)(C)C)cc2)s1 (centres undefined)	8	-6	3	52*	19
CCC(C)c1ccc(NC(=O)NCc2cccnc2)cc1 (centres undefined)	1	·	·	-48	·
CC(=O)c1ccccc1OCC(O)CN1CCN(CCN2C(=O)c3cccc4cccc(c34)C2=O)CC1 (centres undefined)	60*	-4	28	3	27
CC1=C(C(=O)N(C(C)C)C(C)C)CC(CC(=O)NCc2cccc3ccccc23)C(=O)N1Cc1ccccc1 (centres undefined)	1	·	·	·	·
Cc1ccc(N(Cc2cc(=O)[nH]c3ccccc23)C(=O)CCl)c(C)c1	52*	·	·	-2	·
O=C(c1ccccc1)c1ccc(N2CCN(C(=O)c3ccc(F)cc3F)CC2)c(F)c1	13	·	·	·	·
CN1CCc2c(sc(NC(=O)c3cc(Cl)sc3Cl)c2C(N)=O)C1	1	·	·	2	·
SMILES	TRAIL sens C8	STAT1 blocker	STAT3 inh	Platelet DG rel	PPC-1+TRAIL kill
CN(NC(=O)c1ccc(Cl)cc1)c1nc(-c2ccccc2)nnc1C(F)(F)F	49*	3	6	2	-17
COc1ccc(Cc2c(-c3ccc(F)cc3)nc3cc(C)c(Br)c(C)n23)c(C)c1	27	·	·	·	·
CSc1ccc(CN2C(=O)C(C)ON=C2c2ccccc2F)cc1 (centres undefined)	-1	·	·	·	·
CCOC(=O)C1(C)CCN1C(=O)c1ccco1 (centres undefined)	1	·	·	·	·
CCOC(=O)CSc1nc2cc(C)ccc2cc1C#N	53*	-58	-7	4	14
CCCCc1ccc(NC(=O)CSc2nc(=O)n(CCCN3CCOCC3)c3c2CCC3)cc1	7	·	·	-3	·
C#CCOCCOCCOCCNc1nc(N2CCN(C(=O)CCCCCCCCCCNC(=O)Cn3cc(CCCCCN)nn3)CC2)nc(N2CCN(C(=O)CCCCCCCCCCNC(=O)[C@H]([C@@H](C)CC)n3cc(CCCCCN)nn3)CC2)n1	75*	·	·	·	·
Cc1ccc(C(=O)O/N=C(\N)c2ccccn2)cc1C	81*	·	·	19	·
Oc1c(Br)cc(Br)cc1C=Nc1ccc2c(c1)OCCO2	-12	-7	9	0	26
Cc1ccccc1C(=O)Nc1ccc2c(c1)OCCO2	62*	·	·	17	·
O=C(Nc1cccc(Cl)c1)c1nc[nH]c1C(=O)NCCCNC(=O)c1[nH]cnc1C(=O)Nc1cccc(Cl)c1	50*	·	·	·	·
c1csc(-c2nc3ccccc3[nH]2)c1	-1	-27	5	·	26
COc1ccc(OC2(C)CCN(Cc3ccc(-c4ccccc4)o3)C2)cc1 (centres undefined)	4	·	·	·	·
OCCN1CCN(c2ncnc3c2ncn3[C@H]2CN(Cc3ccc(F)cc3)C[C@@H](CO)O2)CC1	1	·	·	·	·
O=C1C(=C(I)I)c2ccccc2-c2ccccc21	94*	·	·	·	·
COc1ccc(OC)c(-c2cc(C(=O)Nc3cc(C)n(Cc4ccc(Cl)cc4)n3)no2)c1	7	-5	-15	4	2
COCCn1c(C)cc(C(=O)COC(=O)c2ccc(Cl)c(S(N)(=O)=O)c2)c1C	62*	·	·	-5	·
COc1cccc2oc3ccc(C#Cc4ccccn4)cc3c(=O)c12	69*	·	·	62*	·
O=C(/C=C/c1ccc(Cl)cc1)Nc1cc(S(=O)(=O)N2CCOCC2)ccc1N1CCOCC1	4	·	·	·	·
O=C(CN1CCN(c2ccc(F)cc2)CC1)N1N=CCC1c1ccccc1 (centres undefined)	6	7	10	0	24
CCCCn1nnnc1C(c1cc2ccccc2o1)N1CCN(c2cc(C)nc3ccccc23)CC1 (centres undefined)	32	·	·	·	·
Cc1[nH]c(=S)c(C#N)c(C)c1CCC#N	-24	·	·	76*	17
C/C(=N\NC(=O)c1ccc2ccccc2c1)c1cccs1	55*	·	·	·	·
CC(=O)c1c(C)[nH]c(C(=O)OCCOc2ccccc2)c1C	17	50*	84*	-1	24
CN1CCN(c2ccc(NC(=O)c3ccco3)cc2Cl)CC1	30	·	·	7	·
SMILES	TRAIL sens C8	STAT1 blocker	STAT3 inh	Platelet DG rel	PPC-1+TRAIL kill
COc1ccc(C2=C(C#N)C(=O)OC2)cc1	-9	36*	6	4	8
CCn1cc(C(=O)NCC(OC)OC)c(=O)c2cc(S(=O)(=O)N3CCC(C)CC3)ccc21	65*	·	·	6	·
NC(Cc1ccc(C(F)(F)F)cc1)c1csc(Nc2nncc3ccccc23)n1 (centres undefined)	69*	·	·	·	·
Clc1ccc2nc(-c3ccccc3)cn2c1	63*	·	·	19	·
O=C(O)c1cc(-c2cccc3ccccc23)nc2ccccc12	-1	·	·	-8	·
C=CC[n+]1ccc(/C=C2\C=Cc3cc(C)ccc3N2CC)c2ccccc21	39	36*	86*	·	·
